The source of these data is PubChem BioAssay (NCATS).

The target in assay [1] is Estrogen receptor (Homo sapiens) (UniProt P03372). As to the kind of experiment: qHTS assay for small molecule antagonists of estrogen receptor alpha signaling (AID 588513; active = well fitted curve in the direction sought with a large enough effect in the signal ratio, with a control signal flat, not every such curve was filed as active; the % refers to the signal ratio; also: % is scaled to controls: 0 for no effect and ±100 for the full control effect). An outline of the steps: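 Antagonist-mode qHTS in ER-alpha-UAS-bla HEK 293 cells: compound titration, 0.5nM estradiol for 18 h, CCF4 fluorescence, Hill-derived IC50.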
(In general: Quantitative high-throughput screening tests each substance at several concentrations.)

Assay [2] has the same target. Description: qHTS assay for small molecule agonists of estrogen receptor alpha signaling (AID 588514).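 Also: 0% = vehicle only and 100% = reference agonist; nearly all actives have a fitted effect of over 70% in size.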 In a few lines:
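Reporter-gene assay. […] controls beta-lactamase in HEK 293 GripTite cells; after 18 hrs with compound, CCF4 substrate is added for 2 hrs and fluorescence is read.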

Assay [3] has as its target Peroxisome proliferator-activated receptor delta (Homo sapiens) (UniProt Q03181). Description: qHTS assay for small molecule agonists of peroxisome proliferator-activated receptor delta signaling (AID 588534).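 Also: 0% = DMSO basal wells and 100% = positive control agonist at 10 µM.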 An outline of the steps:
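Reporter cells were plated and held 5 hrs at 37 C before compounds were added. After 18 hrs at 37 C, CCF4 dye was loaded for 2 hrs at RT and fluorescence measured.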

Assay [4] addresses Peroxisome proliferator-activated receptor gamma (Homo sapiens) (UniProt P37231). As to the kind of experiment: qHTS assay for small molecule agonists of peroxisome proliferator-activated receptor gamma signaling (AID 588536; active = well fitted curve in the direction sought with a large enough effect in the signal ratio, with a control signal flat, not every such curve was filed as active; the % refers to the signal ratio;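 also: 0% = DMSO basal wells and 100% = rosiglitazone at 2 µM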). An outline of the steps: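 GeneBLAzer PPAR-gamma-UAS-bla HEK293 cells in 1% charcoal/dextran-treated FBS medium were treated 16 h at 37 C with compounds. Beta-lactamase activity was read by CCF4 ratio (460/530 nm). Response was normalized to 2 uM rosiglitazone (100%) and DMSO, then Hill-fitted for EC50 and efficacy.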

The target is the same in assay [5]. Description: qHTS assay for small molecule antagonists of peroxisome proliferator-activated receptor gamma signaling (AID 588537; active = well fitted inhibition curve with a large enough effect in the signal ratio, with a control signal flat, not every such curve was filed as active; the % refers to the signal ratio;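 also: reporter cells co-stimulated with 50 nM rosiglitazone agonist during compound treatment; % of control where 0% means no effect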). In a few lines: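 Step one: plate 3000 HEK293 UAS-bla cells per well in medium with 1% stripped serum and hold 6-6.5 h at 37 C. Step two: add compound and 50 nM agonist for 16 h. Step three: CCF4 loading, fluorescence read.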
The target of assay [6] is Thyroid hormone receptor beta (Homo sapiens) (UniProt P10828). As to the kind of experiment: qHTS assay for small molecule agonists of thyroid hormone receptor beta signaling (AID 588545). An outline of the steps:
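Agonist-mode beta-lactamase reporter assay, HEK 293 cells, 2% charcoal/dextran FBS; cells plated 4 hrs, compound 18 hrs at 37 C, CCF4 2 hrs RT. Normalized to 10 nM T3 (100%) and DMSO (0%); Hill fit gives EC50, efficacy.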

A short description of assay [7]: qHTS assay for small molecule antagonists of retinoid X receptor alpha signaling (AID 588546; active = well fitted inhibition curve with a large enough effect in the signal ratio, with a control signal flat, not every such curve was filed as active; the % refers to the signal ratio;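 also: cells stimulated with 9-cis-retinoic acid as agonist; % is scaled to controls: 0 for no effect and ±100 for the full control effect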). The settings on record: HEK293T RXRa-UAS-bla, beta-lactamase ratio, antagonist mode; measured here: W530 green channel, cytotoxicity proxy. An outline of the steps:
(§1)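 Beta-lactamase reporter inhibition, read as CCF4 fluorescence ratio (ex 405, em 460/530 nm) after 2 h at RT. HEK293T UAS-bla cells, 2500/well, were stimulated with 9-cis-RA at 500 or 100 nM final alongside test compound for 18 h at 37 C.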

Assay [8] concerns the target Retinoic acid receptor RXR-alpha (Homo sapiens) (UniProt P19793). The description is as above. The settings on record: HEK293T RXRa-UAS-bla, beta-lactamase ratio, antagonist mode. In a few lines:
as §1

Assay [9] is described as follows: qHTS assay for small molecule activators of the p53 signaling pathway (AID 651743; active = well fitted activation curve with a large enough effect in the signal ratio, not every such curve was filed as active; the % refers to the signal ratio; also: series mostly up to about 92 µM; % of control where 0% means no effect). The settings on record: HCT-116 p53RE-bla, beta-lactamase FRET ratio, 16 h; activation: stronger effect = higher value. An outline of the steps: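 HCT-116 p53RE-bla, 4,000 cells/well; 5 h settle; cpd/DMSO 16 h, 37 C; LiveBLAzer B/G 2 h RT; fluorescence intensity.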
A short description of assay [10]: qHTS assay for environmental chemicals that activate the Aryl hydrocarbon Receptor (AhR) signaling pathway (AID 651777; active = well fitted curve in the direction sought with a large enough effect; an effect the other way counts as inactive or inconclusive; also: % of control where 0% means no effect; nearly all actives have a fitted effect of over 15% in size). The settings on record: 1A2-DRE human hepatoma cells, luciferase, 24 h; activation: stronger effect = higher value. An outline of the steps: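 Human hepatoma 1A2-DRE cells, stably carrying a dioxin response element and CYP1A2 promoter driving luciferase, were exposed to compounds for 24 hr at 37 C and 5% CO2. Luciferase signal was then read after 30 min One-Glo at room temperature.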

Assay [11] concerns the target Peroxisome proliferator-activated receptor alpha (Homo sapiens) (UniProt Q07869). Description: qHTS assay for small molecule agonists of the peroxisome proliferator-activated receptor alpha (PPARalpha) signaling pathway (AID 651778; active = well fitted curve in the direction sought with a large enough effect; an effect the other way counts as inactive or inconclusive; also: % of control where 0% means no effect). The note with it: PathHunter PPARalpha complementation, chemiluminescence, 6 h; max response: stronger effect = higher value. In a few lines: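 Enzyme-fragment complementation assay in which ligand-bound PPARalpha translocates and forms an active enzyme that generates chemiluminescence. Cells were plated overnight, exposed to compound for 6 hr at 37 C, and then given detection reagent for 60 min at room temperature.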

Assay [12] is described as follows: qHTS assay for small molecule agonists of the antioxidant response element (ARE) signaling pathway measured by Nrf2-dependant transcriptional activity (AID 720636; active = well fitted curve in the direction sought with a large enough effect in the repeat runs; an effect the other way counts as inactive or inconclusive; also: % of control where 0% means no effect). In a few lines:
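ARE-luc HepG2 cells carrying an Nrf2-responsive luciferase reporter were plated in medium with 1% dialyzed FBS, left 6 hr at 37 C to attach, then exposed to compound for 16 hr. Luciferase luminescence was read after ONE-Glo addition.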

Assay [13] in a line: qHTS assay for small molecule agonists of the antioxidant response element (ARE) signaling pathway measured by Nrf2-dependant transcriptional activity - cell viability counter screen (AID 720653; active = well fitted curve in the direction sought with a large enough effect in the repeat runs; an effect the other way counts as inactive or inconclusive; also: % is scaled to controls: 0 for no effect and ±100 for the full control effect). The note with it: ARE-bla HepG2 viability, CellTiter-Glo ATP luminescence, 16 h; max response: stronger effect = lower value. In a few lines: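 ARE-bla HepG2 cells treated with compounds for 16 h at 37C; this counter screen measures viability as intracellular ATP by CellTiter-Glo luminescence after 30 min at room temperature.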

Assay [14] in a line: qHTS assay for cell viability of HEK293 cells (AID 743288; active = well fitted curve in the direction sought with a large enough effect; an effect the other way counts as inactive or inconclusive; also: % is scaled to controls: 0 for no effect and ±100 for the full control effect; nearly all actives have a fitted effect of over 50% in size). The settings on record: ATP luminescence (CellTiter-Glo), 18 h; max response: stronger effect = lower value. An outline of the steps:
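Luminescent ATP quantitation served as the viability read-out. Cells (parental HEK293, 2,000/well) received compounds after at least 5 h at 37 C and were exposed for 18 h before a 30 min room-temperature reagent step.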

For assay [15], the target named is Nuclear receptor subfamily 1 group I member 2 (Rattus norvegicus) (UniProt Q9R1A7). As to the kind of experiment: qHTS assay for small molecule activators of the rat pregnane X receptor (rPXR) signaling pathway (AID 651751; call rule not given here; also: 0% is about no effect). The note with it: rPXR reporter cells, luciferase (One-Glo), 24 h.
The nature of assay [16]: qHTS assay for small molecule agonists of retinoid X receptor alpha signaling (AID 588544).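 As to activation: 0% = DMSO basal wells and 100% = reference agonist.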 The settings on record: HEK293T RXRa-UAS-bla, beta-lactamase reporter, 18 h; 530 nm emission.
In assay [17] the target is Retinoic acid receptor RXR-alpha (Homo sapiens) (UniProt P19793). The assay is described as above.
Assay [18] has as its target Thyroid hormone receptor beta (Homo sapiens) (UniProt P10828). Description: qHTS assay for small molecule antagonists of thyroid hormone receptor beta signaling (AID 588547; active = well fitted inhibition curve with a large enough effect in the signal ratio, with a control signal flat, not every such curve was filed as active; the % refers to the signal ratio;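 also: cells stimulated with 0.4 nM T3 agonist during compound exposure; series mostly up to about 77 µM; % is scaled to controls: 0 for no effect and ±100 for the full control effect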). The note with it: TR-UAS-bla HEK293, beta-lactamase ratio, antagonist mode, 18 h. In a few lines: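 TR-UAS-bla GripTite HEK293 cells in 2% charcoal/dextran FBS medium; compounds 0.59 nM to 92 uM with T3 at 0.4nM final, 18 h at 37 C. Beta-lactamase read by CCF4 fluorescence (460/530 nm); Hill fits gave IC50 and efficacy.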

Assay [19] is described as follows: qHTS assay for cell viability of the p53RE-bla HCT-116 cell line (AID 743292; active = well fitted curve in the direction sought with a large enough effect; an effect the other way counts as inactive or inconclusive; also: % is scaled to controls: 0 for no effect and ±100 for the full control effect; nearly all actives have a fitted effect of over 55% in size). An outline of the steps: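 CellSensor p53RE-bla HCT-116 cells, 4,000/well, preincubated 5 h at 37 C, then exposed to compounds in DMSO for 16 h at 37 C. Viability read as CellTiter-Glo luminescence (intracellular ATP) after 30 min at room temperature.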
Assay [20] concerns the target Vitamin D3 receptor (Homo sapiens) (UniProt P11473). Description: qHTS assay for small molecule antagonists of vitamin D receptor signaling (AID 588541). In a few lines:
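VDR-UAS-bla HEK293T cells in 2% charcoal-stripped FBS were stimulated with 1-alpha,25-dihydroxyvitamin D3 (3 nM final) plus compound for 16 h at 37 C. The beta-lactamase CCF4 readout was normalized to 50 nM agonist and DMSO, and Hill fits gave IC50.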

The structures appear in SMILES notation. Records with an inconclusive call do not appear. Active and inactive are the calls of the source. Unless noted, calls follow the shape of the full dose curve.

Sequence of Peroxisome proliferator-activated receptor gamma (Homo sapiens) (P37231 whole entry, looked up): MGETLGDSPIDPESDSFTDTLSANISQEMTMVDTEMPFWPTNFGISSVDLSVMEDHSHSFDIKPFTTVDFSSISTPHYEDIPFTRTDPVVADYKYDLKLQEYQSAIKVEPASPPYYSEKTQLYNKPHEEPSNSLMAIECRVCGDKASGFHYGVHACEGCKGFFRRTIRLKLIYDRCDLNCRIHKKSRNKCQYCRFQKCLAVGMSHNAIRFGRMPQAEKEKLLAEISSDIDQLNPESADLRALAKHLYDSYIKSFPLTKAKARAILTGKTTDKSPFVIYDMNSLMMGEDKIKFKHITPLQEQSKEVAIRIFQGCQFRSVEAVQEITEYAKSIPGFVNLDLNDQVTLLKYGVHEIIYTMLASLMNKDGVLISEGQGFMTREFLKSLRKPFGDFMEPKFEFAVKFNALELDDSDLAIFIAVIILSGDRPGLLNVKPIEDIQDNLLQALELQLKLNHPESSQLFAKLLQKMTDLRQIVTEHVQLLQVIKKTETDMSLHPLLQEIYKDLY
Sequence of Vitamin D3 receptor (Homo sapiens) (P11473 whole entry, looked up): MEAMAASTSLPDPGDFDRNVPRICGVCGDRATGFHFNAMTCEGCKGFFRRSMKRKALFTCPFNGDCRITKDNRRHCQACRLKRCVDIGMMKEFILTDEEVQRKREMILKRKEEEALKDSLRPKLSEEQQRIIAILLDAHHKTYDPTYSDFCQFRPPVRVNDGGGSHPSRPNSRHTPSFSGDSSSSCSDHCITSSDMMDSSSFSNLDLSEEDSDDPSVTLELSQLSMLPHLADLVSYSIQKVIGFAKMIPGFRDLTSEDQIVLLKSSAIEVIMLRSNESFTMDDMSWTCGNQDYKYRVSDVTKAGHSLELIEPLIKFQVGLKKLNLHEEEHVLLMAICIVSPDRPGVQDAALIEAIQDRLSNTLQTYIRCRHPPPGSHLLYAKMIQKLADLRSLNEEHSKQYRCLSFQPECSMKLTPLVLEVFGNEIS
Sequence of Nuclear receptor subfamily 1 group I member 2 (Rattus norvegicus) (Q9R1A7 whole entry, looked up): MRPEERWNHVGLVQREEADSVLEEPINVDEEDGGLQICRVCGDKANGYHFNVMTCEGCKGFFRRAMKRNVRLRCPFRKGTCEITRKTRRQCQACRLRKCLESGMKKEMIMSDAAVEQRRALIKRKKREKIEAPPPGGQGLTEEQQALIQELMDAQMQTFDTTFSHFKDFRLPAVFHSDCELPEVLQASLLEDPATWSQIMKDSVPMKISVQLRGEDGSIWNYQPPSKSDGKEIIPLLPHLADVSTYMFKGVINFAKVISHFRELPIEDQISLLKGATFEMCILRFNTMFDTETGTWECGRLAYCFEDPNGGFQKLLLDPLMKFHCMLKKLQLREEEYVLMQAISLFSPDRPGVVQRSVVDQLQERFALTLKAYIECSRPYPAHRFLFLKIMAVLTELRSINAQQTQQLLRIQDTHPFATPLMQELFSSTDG
Sequence of Thyroid hormone receptor beta (Homo sapiens) (P10828 whole entry, looked up): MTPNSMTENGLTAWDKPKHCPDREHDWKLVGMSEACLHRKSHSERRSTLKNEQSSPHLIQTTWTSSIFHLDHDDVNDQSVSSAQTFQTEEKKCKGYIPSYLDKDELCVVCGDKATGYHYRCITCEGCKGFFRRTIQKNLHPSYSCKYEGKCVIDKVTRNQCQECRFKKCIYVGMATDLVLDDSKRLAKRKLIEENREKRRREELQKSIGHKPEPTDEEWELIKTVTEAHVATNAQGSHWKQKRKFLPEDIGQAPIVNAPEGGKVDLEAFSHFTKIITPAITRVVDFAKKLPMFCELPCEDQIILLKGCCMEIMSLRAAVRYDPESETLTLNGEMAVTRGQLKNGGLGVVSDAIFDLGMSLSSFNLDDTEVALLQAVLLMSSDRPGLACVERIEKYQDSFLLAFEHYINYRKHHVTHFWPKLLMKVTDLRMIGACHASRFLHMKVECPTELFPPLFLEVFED
Sequence of Estrogen receptor (Homo sapiens) (P03372 whole entry, looked up): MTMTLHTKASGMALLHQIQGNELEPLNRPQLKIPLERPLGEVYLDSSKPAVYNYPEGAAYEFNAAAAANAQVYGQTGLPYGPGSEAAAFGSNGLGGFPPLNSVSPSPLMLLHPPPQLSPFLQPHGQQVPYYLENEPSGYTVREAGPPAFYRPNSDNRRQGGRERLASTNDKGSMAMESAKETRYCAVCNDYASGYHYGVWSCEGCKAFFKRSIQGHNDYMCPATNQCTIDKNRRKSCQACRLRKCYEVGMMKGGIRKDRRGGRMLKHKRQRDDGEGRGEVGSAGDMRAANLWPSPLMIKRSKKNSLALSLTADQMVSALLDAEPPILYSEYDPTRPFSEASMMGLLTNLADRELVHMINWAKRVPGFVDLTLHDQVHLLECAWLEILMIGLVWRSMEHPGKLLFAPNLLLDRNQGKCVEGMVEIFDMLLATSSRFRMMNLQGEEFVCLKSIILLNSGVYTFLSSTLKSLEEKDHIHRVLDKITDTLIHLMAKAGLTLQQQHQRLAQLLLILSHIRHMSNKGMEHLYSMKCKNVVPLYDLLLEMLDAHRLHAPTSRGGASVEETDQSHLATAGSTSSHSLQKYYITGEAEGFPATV
Sequence of Retinoic acid receptor RXR-alpha (Homo sapiens) (P19793 whole entry, looked up): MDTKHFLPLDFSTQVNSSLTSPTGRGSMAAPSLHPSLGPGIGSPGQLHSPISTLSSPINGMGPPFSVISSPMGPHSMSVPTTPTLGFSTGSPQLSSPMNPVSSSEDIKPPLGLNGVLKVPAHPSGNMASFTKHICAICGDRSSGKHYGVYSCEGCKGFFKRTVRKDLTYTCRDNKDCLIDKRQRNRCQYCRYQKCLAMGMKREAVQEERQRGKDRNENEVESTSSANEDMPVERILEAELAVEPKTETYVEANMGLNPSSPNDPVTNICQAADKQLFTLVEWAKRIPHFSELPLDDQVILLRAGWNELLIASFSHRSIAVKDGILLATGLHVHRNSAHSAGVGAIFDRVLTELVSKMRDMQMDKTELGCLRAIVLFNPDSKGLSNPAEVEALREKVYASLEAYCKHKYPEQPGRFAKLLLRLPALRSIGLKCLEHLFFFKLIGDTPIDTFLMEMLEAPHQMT
Sequence of Peroxisome proliferator-activated receptor alpha (Homo sapiens) (Q07869 whole entry, looked up, the tested form may be a part): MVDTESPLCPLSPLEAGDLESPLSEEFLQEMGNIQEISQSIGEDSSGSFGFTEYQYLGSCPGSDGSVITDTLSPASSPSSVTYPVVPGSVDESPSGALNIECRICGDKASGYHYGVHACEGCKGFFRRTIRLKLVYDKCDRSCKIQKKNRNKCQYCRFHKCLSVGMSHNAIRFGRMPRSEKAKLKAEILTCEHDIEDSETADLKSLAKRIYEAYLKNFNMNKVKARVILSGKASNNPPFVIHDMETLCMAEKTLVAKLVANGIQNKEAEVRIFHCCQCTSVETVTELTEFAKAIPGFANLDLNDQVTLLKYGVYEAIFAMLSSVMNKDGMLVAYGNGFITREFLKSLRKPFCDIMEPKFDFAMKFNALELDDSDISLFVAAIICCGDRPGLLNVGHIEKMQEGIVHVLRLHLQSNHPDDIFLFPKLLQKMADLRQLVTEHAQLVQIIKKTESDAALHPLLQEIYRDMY
Sequence of Peroxisome proliferator-activated receptor delta (Homo sapiens) (Q03181 whole entry, looked up): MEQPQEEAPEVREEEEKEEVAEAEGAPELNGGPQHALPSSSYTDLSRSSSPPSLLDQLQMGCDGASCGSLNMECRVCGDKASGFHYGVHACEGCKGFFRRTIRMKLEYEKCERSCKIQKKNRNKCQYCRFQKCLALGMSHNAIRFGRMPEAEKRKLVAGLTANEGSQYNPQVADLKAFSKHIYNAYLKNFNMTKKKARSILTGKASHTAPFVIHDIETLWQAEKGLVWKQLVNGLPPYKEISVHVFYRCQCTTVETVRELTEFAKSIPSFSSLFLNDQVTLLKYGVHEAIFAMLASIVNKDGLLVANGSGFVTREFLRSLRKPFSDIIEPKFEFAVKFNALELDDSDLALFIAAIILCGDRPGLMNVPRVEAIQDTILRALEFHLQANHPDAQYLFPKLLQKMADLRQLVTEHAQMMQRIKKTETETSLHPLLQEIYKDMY

`CCOc1nc(NC)nc(NC(=O)NS(=O)(=O)c2ccccc2C(=O)OC)n1`: the Potency entry in assay [1], in [2], in [4], in assay [5], in assay [6] and in assay [12] was “inactive” in each case. For the same molecule, in assay [3], the molecule was called inactive. Moreover, the max response in assay [7] was -10.6%; in [8], 20.8% (inactive); in assay [11], -5.58% (inactive); in [13], 13.3% (inactive); in [14] it was 9.14% (inactive); in assay [15], 1.05% (inactive). The activation in assay [9] is -5.96% (inactive); in [10], 0.873% (inactive).
As to `Cc1ccccc1C(=O)Nc1cccc(OC(C)C)c1`, the Potency result in [1], in assay [2], in assay [17], in [6] and in assay [19] was “inactive” in each case. In addition, the molecule was called inactive in assay [3]. Moreover, the max response is -12.9% in [16]; -1.03% in [7]; -11.3% (inactive) in [8]; -0.819% (inactive) in [11]; -14.9% (inactive) in [13]; -16% (inactive) in assay [14]. Moreover, the activity change % (negative = inhibition) in assay [18] is 5.62% (inactive). Further, the activation in assay [9] was -3.37% (inactive).
As for `CCOP(=S)(OCC)SCC(=O)NC(C)C`, the Potency entry in assay [1], in assay [2], in assay [5], in assay [20], in [17] and in assay [6] was “inactive” in each case. Besides, the Potency result in assay [12] and in assay [19] was “inactive” throughout. For the same molecule, in assay [3], the molecule was called inactive. For the same molecule, the max response in assay [16] is -3.21%; in assay [7], -8.13%; in assay [8], -1.4% (inactive); in [11], -4.11% (inactive); in assay [13], 2% (inactive); in [14] it was -3.84% (inactive). The values for the activation in assay [9] and in assay [10] were -0.0599% (inactive) and 0.496% (inactive), respectively.
Regarding `CCCCC(CC)C(=O)Cl` (configuration not stated), the Potency entry in [1], in assay [2], in assay [4], in assay [5], in assay [17] and in [6] was “inactive” throughout. For the same molecule, the Potency entry in assay [12] and in [19] was “inactive” throughout. Besides, the outcome in assay [3] was inactive. Besides, the max response in [16] is -20.2%; in assay [7] it was -9.74%; in assay [8] it was 2.12% (inactive); in assay [11] it was -0.947% (inactive); in assay [13] it was -2.12% (inactive); in assay [14], -4.59% (inactive). Moreover, in [15], the max response was -0.98% (inactive). For the same molecule, the activity change % (negative = inhibition) in assay [18] is 0.279% (inactive). In addition, the figures for the activation in assay [9] and in [10] were -0.76% (inactive) and 0.633% (inactive), respectively.
In the case of `COCc1cnc(C2=NC(C)(C(C)C)C(=O)N2)c(C(=O)O)c1` (configuration not stated), the Potency result in [1], in assay [2], in [5], in assay [20], in assay [6] and in [12] was “inactive” throughout. For the same molecule, in [19], the Potency entry is “inactive”. Further, the call in assay [3] was inactive. The max response is -13.7% in assay [7]; 6.51% (inactive) in [8]; 0.0113% (inactive) in assay [11]; 4.02% (inactive) in assay [13]; -3.54% (inactive) in [14]; -0.0309% (inactive) in [15]. In [18], the activity change % (negative = inhibition) was -1.58% (inactive). In addition, the activation in assay [10] was 1.65% (inactive).
Consider `CCOC1Oc2ccc(OS(C)(=O)=O)cc2C1(C)C` (configuration not stated), for which the Potency result in assay [1], in assay [2], in assay [4], in [5], in assay [20] and in assay [17] was “inactive” in each case. The Potency entry in assay [6] and in assay [19] was “inactive” throughout. Besides, the outcome in [3] was inactive. For the same molecule, the max response in assay [16] is 7.47%; in assay [7], -7.46%; in assay [11] it was -0.11% (inactive); in assay [13], -22.7% (inactive); in [14], -23.7% (inactive); in assay [15], 11.5% (inactive). Besides, in assay [10], the activation was 1.08% (inactive).
